# The source made the active and inactive calls. How the source made its calls: active means hit-call score of the fitted dose curve at least 0.9, where 1 is the maximum; inactive means score below 0.9.
# Assay: CCTE_Padilla_ZF_Score.Spine: CCTE's 144 Hour Post-fertilization zebrafish Assay Score for Spine Malformation, Padilla Lab (AID 2284407)
# Procedure: CCTE_Padilla_ZF_Phenotype_Score is a whole embryo, multiplexed assay using zebrafish ova exposed for 144 hours post fertilization on a 96-well plate.CCTE_Padilla_ZF_Score.Spine is one of one assay component(s) measured or calculated from the CCTE_Padilla_ZF_Phenotype_Score assay. It is designed to make measurements of zebrafish development as detected with brightfield microscopy of developing zebrafish embryos.Data from the assay component CCTE_Padilla_ZF_Score.Spine was analyzed into 1 assay endpoints. This assay endpoint, CCTE_Padilla_ZF_Score.Spine, was analyzed in the positive analysis fitting direction relative to DMSO as the negative control and baseline of activity. Using a type of viability reporter, gain-of-signal activity can be used to understand changes in developmentals as they relate to the whole embryo. To generalize the intended target to other relatable targets, this assay endpoint is annotated to the zebrafish development intended target family, where the subfamily is body axis morphogenesis.
# Zebrafish husbandry: Wild type adult zebrafish (Danio rerio; undefined outbred stock obtained from Aquatic Research Organisms, Hampton, NH, 03842) were housed in an AAALAC-approved animal facility at 28C with a 14:10 h light: dark cycle (lights on at 08:30 h). Adult fish (2-3 females per male; density = 15-20 adults per tank) were kept in one of several 9-liter (L) flow-through colony tanks (Aquaneering Inc., San Diego, CA). All adults in a colony tank were placed in a 2 L (static) breeding tank (Aquatic Habitats, Apopka, FL) one hour prior to light onset. Typically, adults from two to three colony tanks were mated on the same day. Two hours after light onset the adults were returned to the colony tank. All embryos were gathered from each breeder tank, pooled, and placed in a 28C water bath for 2 h, followed by two washes with 0.06% bleach (v/v) in 10% Hanks' Balanced Salt Solution (13.7 mM NaCl 0.54 mM KCl, 25 uM Na2HPO4, 130 uM CaCl2 100 um MgSO4 and 420 um NaHCO3,), hereafter referred to as Hanks' solution, for 5 min in order to remove any residual bacteria or fungi. Immediately following washing, the embryos were examined, and healthy embryos were separated from dead or unfertilized eggs and moved into fresh Hanks'. Chemical exposures: Zebrafish embryos were exposed in 96-well plates. Between 6- and 8-hours post fertilization (hpf), healthy embryos (with chorions) were transferred, one embryo per well, into 96 well (0.5 mL) microtiter plates (Cell Culture-Treated, Flat-Bottom Microplate 96 well [Corning Costar, Kennebunk, ME; Cat 09-761-145]) filled with 200 uL of Hanks' solution. A random number generator was used to assign the order in which the rows of embryos were plated in 96 well plates each week. After plating, the embryos were dosed with 0.8 uL of the chemical dosing solution then immediately sealed with AlumaSeal II (Excel Scientific Inc, Victorville, CA) to prevent volatilization of the chemicals, and then placed in a leakproof secondary container. These containers were placed in an incubator maintained on a 14:10 h light: dark cycle at 26C for rearing. On 5 dpf, live larvae were gently moved out of the plate with test chemicals and into a new 96 well mesh plate (Millipore Corp., Bedford, MA) with just the Hanks' solution. Once within the mesh well plate, the animals were rinsed with 400 uL of fresh Hanks' three times, and then the plates were covered with a non-adhesive material (Microseal A, BioRad, Hercules, CA), plate lid added, and then plate sides wrapped in Parafilm (PM992, Bermis Company, Neenah, WI), and returned to the incubator. […]
row,SMILES,outcome
1,NC(O)(C(F)(F)F)C(F)(F)F,inactive
2,O=S(=O)(O)CCC(F)(F)C(F)(F)C(F)(F)C(F)(F)C(F)(F)C(F)(F)C(F)(F)C(F)(F)F,inactive
3,COC(F)(C(F)F)C(F)(F)F (stereo not given),inactive
4,O=C(O)C(F)(F)C(F)(F)C(F)(F)C(F)(F)C(F)(F)C(F)(F)C(F)F,inactive
5,O=C(O)C(F)(F)C(F)(F)C(F)(F)OC(F)(F)F,inactive
6,C=C(C)C(=O)OCC(F)(F)C(F)(F)C(F)(F)C(F)F,inactive
7,O=C(O)CCC(F)(F)C(F)(F)C(F)(F)C(F)(F)C(F)(F)C(F)(F)C(F)(F)F,inactive
8,FC(F)(F)C(F)(F)C(F)(F)C(F)(F)C(F)(F)C(F)(F)C(F)(F)CCI,inactive
9,OCC(O)CC(F)(F)C(F)(F)C(F)(F)C(F)(F)F (stereo not given),inactive
10,CCOC(=O)CC(=O)C(F)(F)C(F)(F)F,inactive
11,NC(=O)C(F)(F)C(F)(F)C(F)(F)C(F)(F)C(F)(F)C(F)(F)C(F)(F)F,inactive
12,O=C(F)C1(F)C(F)(F)C(F)(F)C(F)(F)C(F)(F)C1(F)F,inactive
13,OC(O)C(F)(F)C(F)(F)F,inactive
14,O=C(O)C(F)(F)OC(F)(F)C(F)(F)OC(F)(F)C(F)(F)OC(F)(F)F,inactive
15,O=S(=O)(O)CCC(F)(F)C(F)(F)C(F)(F)C(F)(F)F,inactive
16,NCC(F)(F)C(F)(F)C(F)(F)C(F)(F)C(F)(F)C(F)(F)F,inactive
17,NC(=O)C(F)(F)C(F)(F)C(F)(F)F,inactive
18,OCC(F)(F)C(F)(F)C(F)(F)C(F)(F)C(F)(F)C(F)(F)CO,inactive
19,CO[Si](C)(CCC(F)(F)C(F)(F)C(F)(F)C(F)(F)C(F)(F)C(F)(F)F)OC,inactive
20,OCCCCC(F)(F)C(F)(F)C(F)(F)C(F)(F)F,inactive

row,SMILES,outcome
1,NS(=O)(=O)C(F)(F)C(F)(F)C(F)(F)C(F)(F)C(F)(F)C(F)(F)F,inactive
2,OCC(F)(F)C(F)(F)C(F)(F)CO,inactive
3,O=C(O)C(F)(F)C(F)(F)C(F)(F)C(=O)O,inactive
4,CCN(CCO)S(=O)(=O)C(F)(F)C(F)(F)C(F)(F)C(F)(F)C(F)(F)C(F)(F)C(F)(F)C(F)(F)F,inactive
5,C=CC(=O)OCC(F)(F)C(F)(F)C(F)(F)C(F)(F)C(F)(F)C(F)(F)C(F)(F)C(F)F,inactive
6,C=CC(=O)OCCC(F)(F)C(F)(F)C(F)(F)C(F)(F)F,inactive
7,OCC(F)(F)C(F)(F)C(F)(F)C(F)(F)C(F)(F)C(F)(F)C(F)(F)C(F)(F)CO,inactive
8,NCC(F)(F)C(F)(F)C(F)(F)C(F)(F)C(F)(F)C(F)(F)C(F)(F)C(F)(F)F,inactive
9,NC(=O)C(F)(F)C(F)(F)C(F)(F)C(F)(F)C(N)=O,inactive
10,C[Si](Cl)(Cl)CCC(F)(F)C(F)(F)C(F)(F)C(F)(F)C(F)(F)C(F)(F)F,inactive
11,CN(C(=O)C(F)(F)C(F)(F)C(F)(F)F)[Si](C)(C)C,inactive
12,O=C(Cl)C(F)(F)C(F)(F)C(F)(F)C(F)(F)C(F)(F)C(F)(F)F,inactive
13,OCCCC(F)(F)C(F)(F)C(F)(F)C(F)(F)C(F)(F)C(F)(F)C(F)(F)C(F)(F)F,inactive
14,FC(F)(F)C(F)(F)C(F)(F)CC1CO1 (stereo not given),inactive
15,OCC(O)CC(F)(F)C(F)(F)C(F)(F)C(F)(F)C(F)(F)C(F)(F)C(F)(F)C(F)(F)F (stereo not given),inactive
16,NC(=O)C(F)(F)C(F)(F)C(F)(F)C(F)F,inactive
17,O=C(Cl)C(F)(F)C(F)(F)C(F)(F)C(F)(F)C(F)(F)C(F)(F)C(F)(F)F,inactive
18,CNS(=O)(=O)C(F)(F)C(F)(F)C(F)(F)C(F)(F)C(F)(F)C(F)(F)C(F)(F)C(F)(F)F,inactive
19,O=C(O)CCC(F)(F)C(F)(F)C(F)(F)F,inactive
20,O=S(=O)(OCC(F)(F)F)C(F)(F)C(F)(F)C(F)(F)C(F)(F)F,inactive
